Screening results: PubChem, Center for Chemical Genomics, University of Michigan
Dicer inh – inhibitors of human Dicer processing of pre-microRNA. z-score at 25 µM. 47,000 tested, 6% active. Q9UPY3. cat-ELCCA pre-miR-21 Dicer processing, chemiluminescence; hits give high values; in the data active means z-score above about 3, passing the limit was not always enough;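 further: plate controls were vehicle for no effect and no enzyme for full effect; higher signal means more uncleaved substrate so more Dicer inhibition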
* = called active by the depositor. The full list was thinned out, with hits kept by preference.

SMILES	Dicer inh
CCOC(=O)c1c(O)c(O)c(C(=O)OCC)n1-c1ccc(OC)cc1	0.01
Nc1cccc(-c2nc3ccc(N)cc3s2)c1	1.73
Cc1c(C)c(C)c(CN)c(C)c1C	-1.34
O=C(Nc1ccc2c(c1)OCO2)Oc1ccccc1	-0.16
O=C(O)C(F)(F)C(F)(F)C(=O)NCc1ccccc1Cl	0.25
CCOc1ccccc1N1C(=O)C2C(c3ccc(C)cc3)OC3(C(=O)c4ccccc4C3=O)C2C1=O (stereo not given)	-1.76
Nc1nc2nc(-c3ccc(OCc4ccccc4)cc3)cc(C(F)(F)F)n2n1	0.12
COc1ccc(CN2CCN(Cc3cc(Br)ccc3O)CC2)c(OC)c1	4.53*
COC(=O)c1cc([N+](=O)[O-])nn1Cc1ccccc1	1.45
Cc1cc(Oc2ccc(C(F)(F)F)cc2[N+](=O)[O-])n(-c2ccccc2)n1	0.88
CC(C)NC(=O)O/N=C(\N)COc1ccc(C(C)(C)C)cc1	0.55
C=CC[n+]1sc2cc(Cl)ccc2c1C	-0.76
C=CCOC(=O)C1=C(C)NC2=C(C(=O)CC(C)(C)C2)C1c1ccc(OCc2ccccc2)c(OC)c1 (stereo not given)	0.47
O=C(COC(=O)c1ccccc1-c1ccccc1)c1ccccc1	2.07
O=C(O)CCCN1C(=O)c2cccc3cccc(c23)C1=O	2.06
O=[N+]([O-])C1=Cc2cc(Cl)ccc2OC1c1c(Cl)cccc1Cl (stereo not given)	2.31
NC(=S)N/N=C/Cc1nnnn1-c1ccc(-c2ccccc2)cc1	3.21*
O=[N+]([O-])c1ccc(N/N=C2\CCSc3ccc(Cl)cc32)cc1	0.41
O=C(COC(=O)c1ccccc1Nc1ccccc1F)c1ccccc1	-6.3
c1csc(CNc2nc3ccccc3n2CCN2CCOCC2)c1	2.23
N#CC1=C(SCC(=O)Nc2ccc(Cl)cc2)NC(=O)CC1c1cccs1 (stereo not given)	-2.82
Cc1cc(NNC(=O)Nc2cccc(Cl)c2)nc2c1c(C)nn2C	0.59
COc1ccc(N=Nc2c(O)c(O)cc3ccccc23)cc1	2.26
Cc1ccc(CC2CC(=O)N(Cc3ccco3)C2=O)cc1 (stereo not given)	3.58*
CCC1(c2cccc(OC(=O)Nc3ccc(OC(F)(F)F)cc3)c2)CCCCN(C)C1=O (stereo not given)	3.82*
SMILES	Dicer inh
Cc1ccc(Nc2nc(C)cc(C)c2C#N)cc1	2.9
c1ccc(Nc2nc3c(s2)Cc2ccccc2-3)cc1	-1.41
COc1cc(O)ccc1C1Nc2c(C)cccc2-c2cc(C)nn21 (stereo not given)	3.8*
Cc1nnsc1-c1nnc(-c2cccc3ccccc23)o1	0.49
O=C(Oc1cccc2cccnc12)c1ccccc1	-0.08
CC(=O)c1ccc(Oc2ncc([N+](=O)[O-])s2)cc1	-0.7
O=C(Nc1ccc(Oc2ccc(NC(=O)c3ccccc3Cl)cc2)cc1)c1ccccc1Cl	-0.87
O=C(Cn1c(=O)oc2ccccc21)Nc1nnc(SCC(=O)N2CCOCC2)s1	3.2*
Cn1cc(NC(=O)OC(C)(C)C)cc1C(=O)O	20
COC(=O)c1cnc(N/N=C\c2ccc(C(F)(F)F)cc2)nc1C(F)(F)F	-1.43
NC(/C=C/c1cc(C(F)(F)F)cc(C(F)(F)F)c1)=N\OC(=O)/C=C/c1ccccc1	-0.65
Cc1cccc(C)c1NC(=O)N(Cc1ccccc1)C(=O)CC#N	0.25
O=C(COc1ccccc1O)NCc1ccccc1Cl	-0.98
Fc1ccc(-c2csc(Nc3ccccc3Cl)n2)cc1	-1.16
Cc1cc(C)c(N=C2SCC(=O)N2Cc2ccco2)c(C)c1	4.85*
O=C(Nc1ccc(Cl)cc1)c1nn2c(c1Cl)NC(c1ccco1)CC2C(F)(F)F (stereo not given)	3.78*
Cc1cc(C(=O)N2CCN(C(c3ccccc3)c3ccccc3)CC2)nn1C	0.27
CS/C(=N/S(=O)(=O)c1ccccc1)NNC(=O)c1ccc(Cl)cc1	1.45
O=C(CSc1n[nH]c(-c2ccco2)n1)c1ccc(O)cc1O	10.1*
Cc1ccc2oc3c(c(=O)c2c1)C(c1ccc(O)cc1)N(Cc1ccccc1)C3=O (stereo not given)	2.65
O=C(CN1C(=O)C2CCCCC2C1=O)N1CCN(c2ccc(F)cc2)CC1 (stereo not given)	6.52*
CCOC(=O)c1cc(C#N)c(N2CCN(S(C)(=O)=O)CC2)nc1C(F)(F)F	-0.43
O=C(c1ccco1)c1cn(CC(=O)N2CCc3ccccc3C2)c2ccccc12	-0.53
CCOc1cccc(C2Nc3c(C)cccc3-c3cc(C)nn32)c1O (stereo not given)	2.69
N#C/C(=N\Nc1ccc(Cl)cc1)C(=O)C1CC1	2.48
SMILES	Dicer inh
O=C(O)c1ccc2nc3c(nc2c1)-c1cccc2cccc-3c12	-0.45
COc1ccc2[nH]cc(CCNC3CC(=O)N(c4ccc(Br)cc4)C3=O)c2c1 (stereo not given)	3.49*
CC1CN(c2nc3c(Cl)cc(Cl)cc3s2)CC(C)O1 (stereo not given)	-0.86
N#Cc1c(NC(=O)c2ccccc2)sc2c1CCCCC2	3.22*
CNc1ccccc1C(=O)NNC(=O)c1cccnc1Oc1ccccc1	0.45
CC1=NN(c2ccccc2)C(=O)/C1=C/c1ccc(Cl)cc1Cl	-0.12
Cc1c(C)c(C)c(S(=O)(=O)Nc2ccccc2N)c(C)c1C	13.1*
O=C1CSC(c2ccc3c(c2)OCO3)N1 (stereo not given)	-0.56
Fc1ccc(-c2cn3cc(Cc4ccc(Br)cc4)sc3n2)cc1	3.42*
CCOC(=O)c1cnc(C(F)(F)F)nc1N/N=C/c1ccc(Cl)cc1	-1.85
CC1/C(=N\O)CC(c2ccc([N+](=O)[O-])cc2)NC1c1ccc([N+](=O)[O-])cc1 (stereo not given)	-0.88
Brc1ccc(CN2CCN(Cc3ccco3)CC2)cc1	4.55*
CN(C)c1cc(C(F)(F)F)cnc1/C(N)=N/O	1.5
Clc1ccc(C2=NC(c3ccc(Cl)c(Cl)c3)NN2)cc1 (stereo not given)	1.12
CCOC(=O)C1=C(C)N(c2ccc(OCC)cc2)C(=O)C1	2.27
COc1ccc(-c2cc(=O)[nH]c(Sc3c(-c4ccccc4)c4cc(Cl)ccc4[nH]c3=O)n2)cc1	-2.97
COC(=O)C1=C(C)NC(C)=C(C(=O)OC(C)C)C1c1cccc2nonc12 (stereo not given)	-0.72
CSc1n[nH]c(-c2ccc(C(F)(F)F)cc2)n1	3.09
Cc1cc(Nc2ccccc2)c2ccccc2n1	1.49
Cc1sc2nc(C)n(/N=C/c3cccs3)c(=O)c2c1C	1.93
